The text below walks through data of PubChem BioAssay (NCI).

SMILES strings stand for the structures. The panel holds about 83,000 compounds, 20% with a hit somewhere; the sample as a whole holds those more often.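 48-hour exposure, single concentration, 96-well plates; percent growth endpoint where 0 means no net growth. Active: below 10.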 Unmarked numbers belong to inactive results. Calls of active or inactive are those of the source.

For the test, the system named is HL-60(TB) leukemia. The test is described as follows: NCI-60 one-dose screen, 48 h (100 = growth as untreated, 0 = no growth, -100 = all killed). As to conditions: 10 µM unless noted.
For `COc1ccc(C2c3[nH]c4ccc(Cl)cc4c3CCN2c2oc(CO)nc2C#N)cc1` (stereo not given), the growth is 29.4%.

With `Cc1noc(C)c1CSc1nc2ccccc2n1-c1ccccc1`, the growth was 111%.

For `COc1cc(/C=C/C(=O)c2ccc(N3CCN(C)CC3)cc2)ccc1F`, the growth was 50%.

For `c1ccc(C(c2nc3ncncc3[nH]2)N2CSc3nc4ccccc4n3C2)cc1` (stereo not given), the growth was 108%.

As for `CCN(CC)CCOc1ccc(C(=C(C)c2ccc(OC)cc2)c2ccc(OCCN(CC)CC)cc2)cc1`, the growth was -42.9% (active).

Consider `O=C1/C(=C/c2ccccc2[N+](=O)[O-])Oc2ccc(O)cc21`, for which the growth was 24.3%.

Take `CCOc1ccc([C@H]2C(C(=O)c3ccc(Cl)cc3)C3(N[C@@H]2c2ccccc2)C(=O)Nc2ccc(Br)cc23)cc1` (stereo not given in full): the growth is 15.2%.

Take `Cn1cc(-c2cc(N)n3nc(-c4cn(C)c5ccc(Cl)cc45)cc3n2)c2cc(Cl)ccc21`: the growth is 31.5%.

Take `O=C(CCCCCCNC(=O)C(O)(O)C(F)(F)F)Nc1ncc(-c2ccccc2)s1`: the growth is 11.2%.

In the case of `CCCC(=O)NC(c1cccnc1)c1cc(Cl)c2cccnc2c1O` (stereo not given), the growth is 34.1%.

Take `CN1CCN(c2ccc(Nc3nc(NCCCNS(=O)(=O)c4cccc(F)c4)c4sccc4n3)cc2)CC1`: the growth was -48.7% (active).

For the molecule `CC(C)(C)OC(=O)N1C(=O)c2c(c3c4ccccc4[nH]c3c3ccc4ccccc4c23)C1=O`, the growth was 39.6%.

On to `Cc1ccc(-c2nc(SCC(=O)c3ccccc3)nc(Nc3ccc(S(N)(=O)=O)cc3)c2C#N)cc1`, for which the growth was 95.9%.

In the case of `C#C[C@]1(O)CC[C@H]2[C@@H]3CC=C4c5sc(Nc6ccc(C)cn6)nc5CC[C@]4(C)[C@H]3CC[C@@]21C`, the growth was -43.3% (active).

Regarding `CC(=O)c1ccc(Nc2nc(SCC(C)C)nc(-c3ccccc3)c2C#N)cc1`, the growth was 101%.

For the molecule `Clc1ccc2oc3c(NCCCN4CCOCC4)c4ccccc4nc3c2c1`, the growth is 20.8%.

As to `Cc1occc1-c1nc2s/c(=C/c3ccc(-c4cc(C(F)(F)F)ccc4Cl)o3)c(=O)n2n1`, the growth is 106%.

As for `c1ccc(-c2n(Cc3ccc4ccccc4c3)c3c4ccccc4c4ccccc4c3[n+]2Cc2ccc3ccccc3c2)cc1`, the growth is -61.4% (active).

As for `COc1ccc(NC2=C(Br)C(=O)C(C)=C(C)C2=O)cc1OC`, the growth is -34.6% (active).

For `COc1ccc(NC(=O)[C@H](C)N)cc1C(=O)Nc1cccc(-c2cc(=O)c3c(OC)c(OC)c(OC)cc3o2)c1`, the growth was 58.9%.

With `CCOC(=O)C(=O)/C(=C\c1ccc(Cl)cc1)C(=O)N1C(=S)NC(=O)C1CC(C)C` (stereo not given), the growth was 111%.

As to `CN1CCN(c2ccc(/C=N/n3cnc4oc(-c5ccccc5)cc4c3=N)cc2)CC1`, the growth is 121%.

On to `CN(C)CCCOc1c2ccc(Cl)cc2nc2c1oc1ccc(Cl)cc12`, for which the growth was 18.9%.

As for `CCN1C(=O)N(CC)C2SC(N/N=C/C=C/c3ccccc3OC)=NC21` (stereo not given), the growth was -9.85% (active).

Regarding `CCOP(=O)(OCC)OC[C@]12CCC(C)(C)C[C@H]1C1=CC[C@@H]3[C@@]4(C)C/C(=C\c5cccnc5)[C@H](OP(=O)(OCC)OCC)C(C)(C)[C@@H]4CC[C@@]3(C)[C@]1(C)CC2`, the growth was -22.2% (active).

For `CCOC(=O)c1c(NC(=O)c2cccc(C(F)(F)F)c2)sc2c1CCC(=O)C2`, the growth is 37.7%.

Take `Cc1ccc2c(c1)C(=O)/C(=C/c1cccc(F)c1)S2`: the growth is 98.9%.

With `O=C(/C=C/C=C/c1csc(Br)n1)NO`, the growth was 58.4%.

Consider `O=C(Nc1ccc2c(ccn2Cc2ccccn2)c1)c1cnccn1`, for which the growth was 131%.

Regarding `O=c1c2ccccc2nc(COc2ccccc2)n1/N=C/C=C/c1ccccc1`, the growth was 107%.

With `CCNC(=O)N1CCc2cc(OC)c(OCCc3ccc(OC)nc3)cc2C1c1ccc(OC)cc1C` (stereo not given), the growth is 11.5%.

For the molecule `C=CCSc1ccc2c(c1)C(N1CCNCC1)=Nc1ccccc1O2`, the growth is 25.6% [8.25 µM].

Consider `CC1(C)[C@@H](O)CC[C@]2(C)[C@H]3CC[C@@H]4[C@H]5[C@H](C(=O)/C=C\c6ccc([N+](=O)[O-])cc6)CC[C@]5(O)CC[C@@]4(C)[C@]3(C)CC[C@@H]12`, for which the growth was 27.9%.

In the case of `O=C1[C@@H]2Cc3c([nH]c4ccccc34)[C@H](c3c(Cl)cccc3Cl)N2C(=O)CN1C1CCN(Cc2c(F)cccc2F)CC1`, the growth is 109%.

As for `O=C(Cn1cc[n+](CC(=O)c2ccc(-c3ccccc3)cc2)c1)Nc1cccc2cccnc12`, the growth was 14.5%.

As for `CCCCOc1ccc(S(=O)(=O)N2CCN(c3nccc(N4CCOCC4)n3)CC2)cc1`, the growth is 32.4%.

On to `Brc1cc(-c2cc(-c3ccc4c(c3)OC=CO4)[nH]n2)cs1`, for which the growth is 91.6%.

In the case of `CC[C@@H](CO)Nc1ccc2ncc(C#Cc3cncc(C(=O)Nc4ccc(CN5CCN(C)CC5)c(C(F)(F)F)c4)c3)n2n1`, the growth was -27.3% (active).

As for `Nc1ccc(-c2nnc(SCc3ccc(O)c4ncccc34)o2)cc1`, the growth was -5.84% (active).

As to `COc1ccc(OC)c([C@H]2c3[nH]c4ccccc4c3C[C@H]3C(=O)N(CCCCCCC(=O)NO)CC(=O)N23)c1`, the growth was 91.1%.
